PRC2 inh – EZH2/PRC2 methyltransferase inhibitors, primary screen, biochemical, DELFIA time-resolved fluorescence, single point | Histone-lysine N-methyltransferase EZH2 (Homo sapiens), Q15910 | PRC2 H3K27 methylation, DELFIA TRF, 1 h | inhibition, % at 12.5 µM | 0.35% of 57,000 active | AID 651548, 2012;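 active = mean inhibition of replicates at least 50% and every single replicate also reaching 50%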;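 note: dimethyl H3K27 on biotinylated H3 21-44 peptide detected by antibody; plate controls were median neutral control wells for no effect and median positive control wells for full effect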
Target sequence (Q15910 whole entry, looked up): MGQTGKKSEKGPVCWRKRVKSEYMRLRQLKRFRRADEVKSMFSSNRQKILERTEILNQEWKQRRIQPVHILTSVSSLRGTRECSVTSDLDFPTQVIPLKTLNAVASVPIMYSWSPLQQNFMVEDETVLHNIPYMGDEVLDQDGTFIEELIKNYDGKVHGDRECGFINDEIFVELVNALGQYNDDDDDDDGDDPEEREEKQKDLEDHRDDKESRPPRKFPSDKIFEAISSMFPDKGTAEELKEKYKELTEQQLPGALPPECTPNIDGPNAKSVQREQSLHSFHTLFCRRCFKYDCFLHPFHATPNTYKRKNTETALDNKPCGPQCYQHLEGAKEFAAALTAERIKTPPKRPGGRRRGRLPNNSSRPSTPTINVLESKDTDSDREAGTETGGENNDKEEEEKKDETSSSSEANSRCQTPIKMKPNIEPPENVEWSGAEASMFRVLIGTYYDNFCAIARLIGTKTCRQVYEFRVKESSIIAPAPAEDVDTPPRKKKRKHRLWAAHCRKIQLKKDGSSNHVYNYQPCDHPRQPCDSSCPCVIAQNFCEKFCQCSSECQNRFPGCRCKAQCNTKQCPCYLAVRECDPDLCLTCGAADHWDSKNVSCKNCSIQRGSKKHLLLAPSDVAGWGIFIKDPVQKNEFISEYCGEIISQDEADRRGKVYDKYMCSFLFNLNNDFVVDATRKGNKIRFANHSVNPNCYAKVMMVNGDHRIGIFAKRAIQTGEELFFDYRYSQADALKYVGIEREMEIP
* = called active by the depositor. The full list was thinned out, with hits kept by preference.

SMILES	PRC2 inh
C[C@H]1CN([C@@H](C)CO)C(=O)c2cc(NS(=O)(=O)c3cccs3)ccc2O[C@@H]1CN(C)Cc1ccc(-c2ccccc2)cc1	72*
O=C(/C=C/CCc1ccccc1)CCc1ccccc1	23
CC(C)C1CCC2(C)CCC(O)C(C)(O)C2C1OC(=O)/C=C/c1ccccc1 (centres undefined)	5
Cc1cc(Oc2ccccc2)nc(SCC(N)=O)n1	0
C/C=C/[C@H](CCn1cc(CCO)nn1)[Si](C)(C)c1ccc(OC)cc1	27
COC(=O)[C@H](Cc1ccc(N=[N+]=[N-])cc1)N1CC(/C=C/[C@@H](O)Cc2ccccc2)=C[C@@H](C2CC2)O1	0
O=C(CSc1nnc(-c2ccccc2O)n1-c1ccccc1)Nc1ccc(Oc2ccccc2)cc1	13
O=C(CCCCC(=O)N/N=C/c1ccc2ccccc2c1)NO	-4
CC(/C=C/C(=O)NO)=C\c1ccccc1OC[C@@H]1[C@H]2C[C@H]3c4[nH]c5ccccc5c4CCN3C[C@@H]2CC[C@@H]1O	-36
CC(=O)Nc1ccc(NC(=O)CN(c2ccc(Cl)c(C(F)(F)F)c2)S(C)(=O)=O)cc1	-27
Oc1ccc([C@H]2Oc3cc(O)cc(O)c3C[C@H]2O)cc1	16
Cc1cccc(OCC(=O)Nc2cccc(C(=O)Nc3ccccc3C(=O)O)c2)c1	42
C=C(C)[C@@H]1CC=C(/C=N/NC(=O)c2ccccn2)CC1	-31
CCc1c(O)nc(SCC(=O)Nc2ccc(Cl)cc2Cl)n(-c2ccccc2)c1=O	-2
O=C1C(=O)N(Cc2ccco2)C(c2ccc(Cl)cc2)C1C(=O)c1cc2ccccc2o1 (centres undefined)	-34
O=C(OC1C(c2c(O)cc(O)c(C(=O)c3ccc(O)cc3)c2O)OC(CO)C(O)C1O)c1cc(O)c(O)c(O)c1 (centres undefined)	56*
Brc1ccc2noc(-c3ccccc3)c2c1	63*
C[C@H]1CN([C@@H](C)CO)C(=O)c2cc(NS(=O)(=O)c3cccs3)ccc2O[C@@H]1CN(C)Cc1ccccc1	3
O=C1c2c(O)cc(O)cc2OC(c2ccc(O)cc2)C1C1C(=O)c2c(O)cc(O)cc2OC1c1ccc(O)cc1 (centres undefined)	-7
COC(=O)[C@]1(CO)N=C(c2ccc(OCCCO)cc2)O[C@@H]1c1ccccc1N=[N+]=[N-]	-8
O=C(CSc1nc2ccccc2s1)Nc1ccc(Cl)cc1	41
C=CCOC(=O)C1=C[C@H](c2coc3ccccc3c2=O)C[C@H](OCc2ccc(CO)cc2)O1	0
COc1c2ccoc2cc2oc(=O)ccc12	52*
CC1(CO)C=Cc2c(cc(O)c3c(=O)c(-c4ccc(O)cc4)coc23)O1 (centres undefined)	65*
Cc1ccc(NC(=O)COc2ccc3cc(-c4ccc(F)cc4)c(=O)oc3c2)cc1	-16
SMILES	PRC2 inh
COc1ccc(NC(=O)CSc2ncnc3sc(-c4ccccc4)cc23)c([N+](=O)[O-])c1	-14
CCn1c(SCC(=O)Nc2ccc3c(c2)OCCO3)nnc1-c1cccc(Cl)c1	-10
CC1(C)COC(CCC/C=N/NC(=O)CCCCCCC(=O)NO)OC1	-9
Cc1cc(-c2ccccc2)nc(SCC(=O)Nc2sc3c(c2C#N)CCCC3)n1	-2
COc1ccc(NC(=O)CN2C(=O)c3cccc4cccc2c34)cc1OC	-19
O=C(COc1ccc(Cl)cc1Cl)Nc1ccccc1[N+](=O)[O-]	-11
Nc1nc(SCC(=O)c2ccc(Oc3ccccc3)cc2)n[nH]1	-10
C=C(C(=O)O[C@@H]1O[C@H](CO)[C@@H](O)[C@H](O)[C@H]1O)[C@@H]1CC[C@@]2(C)C[C@H](O)C[C@@](C)(O)C2C1 (some centres undefined)	64*
COc1ccc(OC)c(NC(=O)Cn2cnc3sc(C)c(-c4ccccc4)c3c2=O)c1	-12
COc1ccc(OCC(=O)Nc2ccccc2C(=O)Nc2ccccc2)cc1	-6
Cc1ccc(N(CC(=O)Nc2c(C)cc(C)cc2C)S(C)(=O)=O)cc1	-22
CN(CC(=O)Nc1cccc(Cl)c1)S(=O)(=O)c1ccc2ccccc2c1	42
CC(=O)c1ccc(NC(=O)CSc2nc(-c3ccccc3)c(C#N)c(=O)[nH]2)cc1	-8
COc1cc(O)c(OC)c2c1C(=O)CC(c1ccccc1)O2 (centres undefined)	77*
CCn1c(SCC(=O)Nc2ccc3c(c2)OCCO3)nnc1-c1ccccc1O	-14
O=C(CSc1nc2cc3ccccc3cc2[nH]1)Nc1ccccc1Cl	35
O=C(OCC1OC(Oc2ccc(O)cc2COC(=O)C2(O)C(O)CCC(=O)C2O)C(O)C(O)C1O)c1ccccc1 (centres undefined)	22
COc1cccc(NC(=O)Cn2cnc3ccccc3c2=O)c1	-11
O=C1CC(c2ccc(O)cc2)Oc2cc(O[C@@H]3O[C@H](CO)[C@@H](O)[C@H](O)[C@H]3O)cc(O)c21 (some centres undefined)	-2
O=C1c2cccc3cccc(c23)C(=O)N1CCc1cnc[nH]1	6
N#Cc1c(-c2ccccc2)nc(SCC(=O)Nc2ccc(Oc3ccccc3)cc2)[nH]c1=O	87*

Screens as filed in PubChem BioAssay.
